# According to PubChem BioAssay (NCI):
# This is part of a sample that, as a whole, favours compounds with a hit. Of some 83,000 tested, about 20% had one in any assay.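 Compound tested at a single concentration for 48 hours in 96-well plates; a percent growth value below 10 was scored as active.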 Values without a mark were called inactive. Calls of active or inactive are those of the source.
# Tested on: NCI-H23 lung
# Test: NCI-60 one-dose screen, 48 h (100 = growth as untreated, 0 = no growth, -100 = all killed)
# Conditions: 10 µM unless noted
row,Structure (SMILES),growth [%]
1,CC(C)c1c(C(=O)c2ccccc2)c(-c2ccccc2)c(-c2ccc(F)cc2)n1CC[C@@H](O)C[C@@H](O)CC(=O)O,56.8
2,O=S(=O)(Nc1ccc(NS(=O)(=O)c2ccccc2)c(Cl)c1)c1ccccc1,103
3,O=C(N=Nc1c(O)[nH]c2ccccc12)c1cc(-c2ccccc2)on1,95.8
4,O=C1NC(=S)NC(=O)C1CC(=O)n1c(-c2ccccc2)nc2ccccc21,97.2
5,Cn1c(O)c(N=NC(=O)c2cc(-c3ccccc3)on2)c2ccccc21,88.5
6,CN1CCN(Cc2ccc(NC(=O)c3cncc(C#Cc4cncn5ccnc45)c3)cc2C(F)(F)F)CC1,63.1

# Tested on: NCI-H226 lung
# Test: as above
# Conditions: 10 µM unless noted
row,Structure (SMILES),growth
1,c1csc(C2=NN3C(C2)c2ccccc2OC3c2ccncc2)c1 (stereo not drawn),85.8%
2,CC1=CC(C)(C)Nc2ccc(Cc3ccc4c(c3)C(C)=CC(C)(C)N4)cc21,88.4%
3,CCCCn1c(-c2ccc(C(=O)O/N=C(\N)c3ccc4ccccc4c3)cc2)nc(-c2ccccc2)c1-c1ccccc1,61.7%
4,O=C(Nc1ccc(Cl)cc1)c1cc2cc(F)ccc2cc1O,7.16% (active)
5,Cn1cc(-c2nonc2-c2cn(C)c3ccc(F)cc23)c2cc(F)ccc21,51.3%
6,CCN(CC)S(=O)(=O)c1ccc(OC)c(NC(=O)c2[nH]c(C)c3c2CCCCC3=O)c1,50%
7,COc1cccc(-c2nc3sccn3c2-c2ccnc(NCCCNS(=O)(=O)c3cccc(F)c3)c2)c1,19.1%
8,COc1cc(/C=C/c2cc(/C=C/c3ccc(O)c(OC)c3)n(-c3c(C)cccc3C)c(=O)n2)ccc1O,4.63% (active)
9,COc1cccc(-c2nc(SCC(=O)Nc3ccc(C(=O)/C=C/c4ccc(OC)c(OC)c4)cc3)[nH]c(=O)c2C#N)c1,105%
10,Cc1cc(C)c2nc3nc(C)cc(C)c3c(N)c2c1,23.2%
11,FC(F)(F)c1ccc(-c2cn3nc(-c4c[nH]c5ccc(Br)cc45)sc3n2)cc1,79.1%
12,CC(=O)O[C@H]1[C@@H]2OC(=O)C(CSc3ccccc3)[C@@H]2C[C@H]2O[C@]2(C)CC/C=C(\C)CCC[C@@H]1C (stereo partly drawn),47.9%
13,Cc1cc(C)nc(SC2=C(Nc3ccc(O)cc3)C(=O)N(Cc3ccccc3)C2=O)n1,89.7% [40 µM]
14,COC(=O)c1ccc(Cn2cnc3c(N)ncnc32)cc1,106%
15,CCOc1nc(-c2ccccc2)cc2c(O)c(C(=O)O)[nH]c(=O)c12,101%
16,COc1ccc(Nc2nc(SC)nc(-c3cccc([N+](=O)[O-])c3)c2C#N)cc1,18.3%
17,CN(C)[C@@H]1C(=O)C(C(=O)NCc2nc3[nH]cnc(=S)c3[nH]2)=C(O)[C@@]2(O)C(=O)C3=C(O)c4c(O)cccc4[C@@](C)(O)[C@H]3C[C@@H]12,49.5%
18,CCOC(=O)c1sc2nc(-c3cccc(O)c3)nc(N3CCOCC3)c2c1C,82.8%
19,O=C1/C(=C/c2ccccc2)SC(=S)N1CCc1ccc(O)cc1,90.2%
20,OCC(O)c1nc2ccc3[nH]ncc3c2c2c1CCCC2 (stereo not drawn),-4.5% (active)
21,CC[C@@H]1O[C@H](O[C@@H](c2cnc[nH]2)[C@H](NC(=O)c2nc([C@H](CC(N)=O)NC[C@@H](N)C(N)=O)nc(N)c2C)C(=O)N[C@H](C)[C@H](O)[C@H](C)C(=O)N[C@@H](C(=O)NCCc2nc(-c3nc(C(=O)NCCCCN=C(N)N)cs3)cs2)[C@@H](C)O)[C@H](O[C@@H]2O[C@H](CO)[C@H](O)[C@H](OC(N)=O)[C@@H]2O)[C@H](C)[C@@H]1C,13%
22,COc1cc2c(cc1-c1c(C)noc1C)ncc1nc(C3CCC(F)(F)CC3)n([C@H](C)COC(F)F)c12,51.1%
23,O=C1c2c(O)cc(O)cc2-c2c(-c3ccc(O)cc3)oc3cc(O)cc1c23,61.2%
24,CCN1CCN(c2nc(NCCNc3ccnc4cc(Cl)ccc34)c3ccccc3n2)CC1,27.2%
25,O=S(=O)(Nc1ccc(Br)c(Cl)c1)c1ccc(-c2cnc(C3CC3)o2)cc1,55.3%
26,Cc1nn(-c2cc(=O)[nH]c3ccc(Cl)cc23)c(N)c1C#N,81.3%
27,Clc1ccc2c(NCCCCNc3nc(N4CCOCC4)nc4ccccc34)ccnc2c1,-43.4% (active)
